Assay results: PubChem BioAssay (Tox21)
Unmarked numbers belong to inactive results. Records with an inconclusive call do not appear. Entries that show only a call come without a potency. The source made the active and inactive calls. Unless noted, the call rests on the fitted dose curve; in most records, active means well fitted curve in the direction sought with a large enough effect in the repeat runs; inconclusive means weak or mixed curves; inactive means no such curve, though single readings can be large; an effect the other way counts as inactive or inconclusive.

Assays:
[1] = A CellTox Green Cytotoxicity Assay to monitor cytotoxicity in HEK293 cells - 32 hour (AID 1224881); further: nearly all actives have a fitted effect of over 40% in size; further: potency means the concentration at half of the fitted maximal effect
How it was run: (§1)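 Dead-cell fluorescence measured kinetically: asymmetric cyanine dye, HEK293, 600 cells/well, 5 h settle, 23 nL cpd/DMSO, 37 C, reads 0–40 h every 8 h.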

[2] = A CellTox Green Cytotoxicity Assay to monitor cytotoxicity in HepG2 cells - 0 hour (AID 1224882); further: nearly all actives have a fitted effect of over 35% in size; further: potency means the concentration at half of the fitted maximal effect
How it was run: (§2)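 First, HepG2 cells (600/well) mixed with reagent were plated; second, after 5 h at 37 C they received compounds via pintool; third, fluorescence was measured at 0 h through 40 h at 8 h intervals.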

[3] = A CellTox Green Cytotoxicity Assay to monitor cytotoxicity in HepG2 cells - 32 hour (AID 1224883); further: nearly all actives have a fitted effect of over 50% in size; further: potency means the concentration at half of the fitted maximal effect
How it was run: as §2

[4] = qHTS RealTime-Glo MT Cell Viability Assay in HepG2 cells - 16 hour (AID 1224885); further: nearly all actives have a fitted effect of over 50% in size
How it was run: (§3)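 Luminescence read-out: viable HepG2 cells reduce a prosubstrate to a NanoLuc substrate, giving a signal proportional to live cell number. Reads taken at 0, 8, 16, 24, 32 and 40 h of compound exposure at 37 C.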

[5] = qHTS RealTime-Glo MT Cell Viability Assay in HEK293 cells - 24 hour (AID 1224886); further: top concentration of the series differs between compounds; nearly all actives have a fitted effect of over 50% in size
How it was run: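 Nonlytic real-time viability readout: viable cells convert prosubstrate to NanoLuc substrate, giving luminescence proportional to live cell number. HEK293, 600 cells/well, compound added after 5 h, continuous culture at 37 C.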

[6] = qHTS RealTime-Glo MT Cell Viability Assay in HEK293 cells - 8 hour (AID 1224887); further: nearly all actives have a fitted effect of over 50% in size; further: potency means the concentration at half of the fitted maximal effect
How it was run: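 600 HEK293 cells per well, dispensed already mixed with RealTime-Glo MT reagents. Compound dosing came 5 h later. The same wells were read for luminescence at 0, 8, 16, 24, 32 and 40 h of exposure at 37 C.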

[7] = qHTS RealTime-Glo MT Cell Viability Assay in HepG2 cells - 0 hour (AID 1224889); further: nearly all actives have a fitted effect of over 50% in size
How it was run: as §3

[8] = A CellTox Green Cytotoxicity Assay to monitor cytotoxicity in HepG2 cells - 8 hour (AID 1224890); further: nearly all actives have a fitted effect of over 45% in size; further: potency means the concentration at half of the fitted maximal effect
How it was run: as §2

[9] = qHTS assay to identify small molecule antagonists of the estrogen receptor alpha (ER-alpha) signaling pathway using the BG1 cell line in the presence of 0.1 nM 17-beta-estradiol - cell viability counter screen (AID 1259241); further: nearly all actives have a fitted effect of over 40% in size
How it was run: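 Estradiol-stimulated (0.1 nM) VM7Luc4E2 cells exposed to compounds 22 hr; viability measured by fluorescence of cleaved CellTiter-Fluor substrate after 30 min.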

[10] = qHTS assay to identify small molecule antagonists of the androgen receptor (AR) signaling pathway using the MDA cell line in the presence of 0.5 nM R1881 - cell viability counter screen (AID 1259242); further: nearly all actives have a fitted effect of over 45% in size
How it was run: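 qHTS format. MDA-kb2 (MMTV-luc, AR/GR responsive) + cpd + 0.5 nM R1881 final, 16 hr 37C/0% CO2 → CellTiter-Fluor 30 min → fluorescence intensity.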

[11] = qHTS assay to identify small molecule phospholipidosis (PLD) inducers (AID 1259344; active means well fitted curve in the direction sought with a large enough effect; an effect the other way counts as inactive or inconclusive)
How it was run: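 Image-based: LipidTOX Red pit count/intensity per well and per cell; HepG2, 24 h compound at 37 C, PFA fixation, Hoechst counterstain.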

[12] = qHTS assay to identify small molecule HDAC inhibitors (AID 1259364); further: potency means the concentration at half of the fitted maximal effect;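 further: wild-type HCT-116 cells with endogenous class I/II HDAC activity; nearly all actives have a fitted effect of over 45% in size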
How it was run: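 Quantitative high-throughput format: overnight-seeded HCT-116 cells got compounds for 2 hr at 37C; HDAC-Glo I/II reagent added, 30 min RT, luminescence measured.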

[13] = qHTS assay to identify small molecule HDAC inhibitors - cell viability counter screen (AID 1259365)
How it was run: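 After overnight seeding at 1,500 cells per well, wild-type HCT-116 cultures took up compounds in DMSO for 2hr at 37 C. Viable cell content came from luminescence with CellTiter-Glo.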

[14] = qHTS assay to identify small molecule agonists of the sonic hedgehog signaling (Shh) pathway - cell viability counter screen (AID 1259366); further: nearly all actives have a fitted effect of over 50% in size
How it was run: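 Same-well cytotoxicity read. Gli1-Luc reporter 3T3 cells; compounds 24hr, 37C/5% CO2; CellTiter-Fluor fluorescence.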

[15] = qHTS assay to identify small molecule antagonists of the sonic hedgehog signaling (Shh) pathway - cell viability counter screen (AID 1259367); further: nearly all actives have a fitted effect of over 55% in size
How it was run: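 Tox21 library chemicals were tested on a Gli1-Luc NIH/3T3 clone (2,000 cells/well) stimulated by conditioned medium; viability was quantified as fluorescence from CellTiter-Fluor reagent added at 23 hr.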

[16] = qHTS assay to identify small molecule agonists of the sonic hedgehog signaling (Shh) pathway (AID 1259368; calls by dose curve;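 further: NIH/3T3-derived 3T3Gli1-Luc cells carrying a stable Gli1-driven firefly luciferase reporter; series mostly up to about 92 µM; nearly all actives have a fitted effect of over 15% in size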)
How it was run: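 Quantitative high-throughput format using a Gli1-driven firefly luciferase reporter line derived from NIH/3T3 cells. After a 24 hr compound treatment at 37 C and 5% CO2, luminescence reported Gli1 response element activity.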

[17] = A CellTox Green Cytotoxicity Assay to monitor cytotoxicity in HEK293 cells - 8 hour (AID 1224884); further: nearly all actives have a fitted effect of over 35% in size; further: potency means the concentration at half of the fitted maximal effect
How it was run: as §1

[18] = A CellTox Green Cytotoxicity Assay to monitor cytotoxicity in HEK293 cells - 16 hour (AID 1224888); further: nearly all actives have a fitted effect of over 35% in size; further: potency means the concentration at half of the fitted maximal effect
How it was run: as §1

[19] = target: Estrogen receptor (Homo sapiens) (UniProt P03372); test: qHTS assay to identify small molecule antagonists of the estrogen receptor alpha (ER-alpha) signaling pathway using the BG1 cell line in the presence of 0.1 nM 17-beta-estradiol (AID 1259244); further: nearly all actives have a fitted effect of over 50% in size
How it was run: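 Reporter is a stably transfected luciferase under four estrogen responsive elements in VM7Luc4E2 cells expressing native full-length ER-alpha; inhibition of 0.1 nM (final) 17beta-estradiol-driven signal over 22 h is read by luminescence.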

[20] = target: Androgen receptor (Homo sapiens) (UniProt P10275); test: qHTS assay to identify small molecule antagonists of the androgen receptor (AR) signaling pathway using the MDA cell line in the presence of 0.5 nM R1881 (AID 1259243); further: nearly all actives have a fitted effect of over 50% in size
How it was run: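 Antagonist mode quantitative HTS in MDA-kb2 MMTV-luciferase cells, agonist R1881 at 0.5 nM final, 16 hr exposure at 37C and 0% CO2, luminescent detection.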

Estrogen receptor (Homo sapiens), sequence (P03372 whole entry, looked up): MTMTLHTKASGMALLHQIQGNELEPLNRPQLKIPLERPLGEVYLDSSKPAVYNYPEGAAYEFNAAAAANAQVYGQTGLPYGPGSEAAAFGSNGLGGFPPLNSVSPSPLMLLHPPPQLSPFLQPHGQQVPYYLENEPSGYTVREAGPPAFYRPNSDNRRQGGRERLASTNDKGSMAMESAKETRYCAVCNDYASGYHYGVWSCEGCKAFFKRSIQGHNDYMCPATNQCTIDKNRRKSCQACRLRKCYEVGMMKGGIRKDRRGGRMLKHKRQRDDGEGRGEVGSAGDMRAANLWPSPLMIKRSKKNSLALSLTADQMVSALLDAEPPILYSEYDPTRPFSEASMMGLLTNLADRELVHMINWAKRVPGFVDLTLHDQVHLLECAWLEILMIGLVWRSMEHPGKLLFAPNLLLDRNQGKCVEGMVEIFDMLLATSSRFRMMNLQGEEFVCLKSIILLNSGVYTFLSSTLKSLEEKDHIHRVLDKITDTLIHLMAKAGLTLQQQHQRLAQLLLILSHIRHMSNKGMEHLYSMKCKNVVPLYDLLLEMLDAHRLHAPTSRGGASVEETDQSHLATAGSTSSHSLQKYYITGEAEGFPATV
Androgen receptor (Homo sapiens), sequence (P10275 whole entry, looked up): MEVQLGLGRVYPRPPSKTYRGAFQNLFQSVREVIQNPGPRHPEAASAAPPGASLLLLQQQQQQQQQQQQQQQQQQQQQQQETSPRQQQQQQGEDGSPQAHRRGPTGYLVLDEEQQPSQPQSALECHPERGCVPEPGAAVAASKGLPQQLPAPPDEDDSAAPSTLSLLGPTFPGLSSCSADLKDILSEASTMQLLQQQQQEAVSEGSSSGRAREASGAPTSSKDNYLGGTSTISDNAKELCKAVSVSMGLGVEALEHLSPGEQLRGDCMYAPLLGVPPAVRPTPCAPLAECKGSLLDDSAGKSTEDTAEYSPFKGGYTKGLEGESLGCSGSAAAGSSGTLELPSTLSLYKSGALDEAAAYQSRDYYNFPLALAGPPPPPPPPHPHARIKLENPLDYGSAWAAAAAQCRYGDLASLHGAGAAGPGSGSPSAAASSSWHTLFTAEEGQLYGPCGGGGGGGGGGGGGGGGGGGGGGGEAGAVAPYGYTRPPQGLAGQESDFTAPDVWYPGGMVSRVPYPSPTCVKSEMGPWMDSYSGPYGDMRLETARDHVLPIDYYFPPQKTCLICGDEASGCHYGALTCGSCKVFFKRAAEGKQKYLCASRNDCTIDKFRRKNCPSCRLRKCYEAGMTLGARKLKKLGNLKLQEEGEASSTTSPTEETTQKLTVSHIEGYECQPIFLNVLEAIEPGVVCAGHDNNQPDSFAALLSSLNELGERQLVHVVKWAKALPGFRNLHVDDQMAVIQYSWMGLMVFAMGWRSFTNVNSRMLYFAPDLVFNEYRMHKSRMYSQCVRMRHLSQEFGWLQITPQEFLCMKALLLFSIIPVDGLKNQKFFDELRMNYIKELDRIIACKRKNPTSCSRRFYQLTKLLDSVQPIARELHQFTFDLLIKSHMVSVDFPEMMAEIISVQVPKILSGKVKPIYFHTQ

| Compound | Potency [1] | Potency [2] | Potency [3] | outcome [4] | Potency [5] | Potency [6] | Potency [7] | Potency [8] | Potency [9] | outcome [10] | outcome [11] | Potency [12] | outcome [13] | Potency [14] | Potency [15] | Potency [16] | Potency [17] | Potency [18] | Potency [19] | Potency [20] |
| --- | --- | --- | --- | --- | --- | --- | --- | --- | --- | --- | --- | --- | --- | --- | --- | --- | --- | --- | --- | --- |
| C=CC(C)(O)CC/C=C(\C)CCC=C(C)C (configuration not stated) | 49 µM (active) | inactive | 21.9 µM (active) | inactive | inactive | inactive | inactive | 19.5 µM (active) | inactive | inactive | inactive | inactive | inactive | inactive | inactive | inactive |  |  |  |  |
| CCOC(=O)CS | inactive |  | inactive | inactive | inactive | inactive | inactive | inactive | inactive | inactive |  | 25 µM (active) | inactive | inactive |  | inactive | inactive | inactive |  |  |
| CCCCCCC | inactive | inactive | inactive | inactive | inactive | inactive | inactive | inactive | inactive | inactive |  | inactive | inactive | inactive | inactive | inactive |  | inactive | inactive |  |
| CCCCCCOc1ccc(N)cc1 | inactive | inactive |  | inactive |  | 19.5 µM (active) | inactive | inactive | inactive | inactive |  |  | inactive | inactive | inactive | inactive | inactive | inactive | inactive |  |
| CN1CCN(N)CC1 | inactive |  | inactive | inactive | inactive | inactive | inactive | inactive | inactive | inactive |  | inactive | inactive | inactive | inactive | inactive | inactive | inactive | inactive | inactive |
| O=C1C=CC(=O)O1 | inactive |  | inactive | inactive | inactive | inactive | inactive | inactive | inactive | inactive |  | inactive | inactive | inactive | inactive | inactive | inactive | inactive | inactive |  |
| CCCCCCCOC(=O)CCC | inactive | inactive | inactive | inactive | inactive | inactive | inactive | inactive | inactive | inactive |  | inactive | inactive | inactive | inactive | inactive |  |  | inactive |  |
| CCOc1ccc(NS(=O)(=O)c2ccc(N)cc2)nn1 | inactive | inactive | inactive | inactive |  |  | inactive | inactive | inactive | inactive | inactive | inactive | inactive | inactive | inactive |  | inactive |  |  |  |
| CCCCCCCCCCCCCCCCOP(=O)([O-])OCC[N+](C)(C)C | inactive | inactive |  | inactive | inactive | inactive | inactive |  | inactive | inactive | inactive | inactive | inactive | inactive | inactive | inactive | inactive | inactive |  |  |
| O=C1CCC(C2CCCCC2)CC1 | 43.6 µM (active) | 38.9 µM (active) | 38.9 µM (active) | inactive |  |  | inactive | 27.5 µM (active) |  | inactive |  | inactive | inactive | inactive | inactive | inactive | 43.6 µM (active) | 43.6 µM (active) |  |  |
| CCCCCCCCc1ccc(S(=O)(=O)O)cc1 | 54.5 µM (active) | inactive |  | inactive | inactive | inactive | inactive | inactive | inactive | inactive |  | inactive | inactive | inactive | inactive | inactive | inactive |  |  |  |
| CCOC(=O)C1CC(=O)C(=C(O)C2CC2)C(=O)C1 (configuration not stated) | inactive | inactive | inactive | inactive | inactive | inactive | inactive | inactive | inactive | inactive |  | inactive | inactive |  | inactive |  |  | inactive | inactive |  |
| Clc1cccc(-c2cc(Cl)cc(Cl)c2)c1 | 42.1 µM (active) | inactive |  | inactive | inactive | inactive | inactive | inactive | inactive | inactive |  | inactive | inactive |  | inactive | inactive |  |  | inactive |  |
| O=C1N(c2ccccc2)c2ccccc2C1(Cc1ccncc1)Cc1ccncc1 | inactive |  | inactive | inactive | inactive | inactive | inactive | inactive | inactive | inactive | inactive | inactive | inactive | inactive | inactive |  | inactive | inactive | inactive |  |
| Nc1cccc(S(=O)(=O)O)c1 | inactive |  | inactive | inactive | inactive | inactive | inactive | inactive |  | inactive |  | inactive | inactive | inactive | inactive | inactive | inactive | inactive | inactive | inactive |
| CCN(CC)CCOc1ccc(Cc2ccccc2)cc1 | inactive | inactive |  | inactive |  | inactive | inactive | inactive |  | inactive | inactive | inactive | inactive | inactive | inactive |  | inactive | inactive | inactive |  |
| Cc1ccccc1C(=O)Nc1ccc(C(=O)N2CCCC(O)c3cc(Cl)ccc32)c(C)c1 (configuration not stated) | inactive | inactive | inactive | inactive |  |  | inactive | inactive | inactive | inactive |  | inactive | inactive |  | inactive | inactive | inactive | inactive |  |  |
| CCc1cc(Cl)c(OC)c(C(=O)NC[C@@H]2CCCN2CC)c1O | inactive |  | inactive | inactive | inactive | inactive | inactive | inactive | inactive | inactive |  | inactive | inactive | inactive | inactive | inactive | inactive | inactive | inactive |  |
